{"source": "PubChem BioAssay (Tox21)", "note": "Records with an inconclusive call do not appear. Values without a mark were called inactive. Activity calls are given as the source filed them. Calls come from the whole dose curve. % is set by controls: 0 for no effect and ±100 for the full control effect.", "data": [{"biological_target": "D(2) dopamine receptor (Homo sapiens) (UniProt P14416)", "sequence (P14416 whole entry, looked up)": "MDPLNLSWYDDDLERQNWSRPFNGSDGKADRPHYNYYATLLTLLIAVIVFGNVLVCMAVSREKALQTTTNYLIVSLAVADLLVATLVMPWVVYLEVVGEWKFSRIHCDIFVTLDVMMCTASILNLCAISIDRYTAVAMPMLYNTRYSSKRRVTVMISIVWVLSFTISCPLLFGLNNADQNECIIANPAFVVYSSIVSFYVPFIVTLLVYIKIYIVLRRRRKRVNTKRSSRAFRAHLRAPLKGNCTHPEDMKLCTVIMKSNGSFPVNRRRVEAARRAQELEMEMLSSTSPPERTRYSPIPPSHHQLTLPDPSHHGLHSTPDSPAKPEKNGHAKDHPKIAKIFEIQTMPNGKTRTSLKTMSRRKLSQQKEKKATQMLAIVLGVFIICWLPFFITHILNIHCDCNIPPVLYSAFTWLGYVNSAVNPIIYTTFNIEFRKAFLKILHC", "test": "Dopamine D2 receptor (DRD2) small molecule agonists, cell-based qHTS assay (AID 1963594); note: nearly all actives have a fitted effect of over 35% in size", "conditions": "HEK293-DRD2 cAMP HTRF, agonist mode, 30 min; series mostly up to 92.4 µM; activation: at the top concentration", "description": "National Center for Advancing Translational Sciences [NCATS]\nDivision of Preclinical Innovation [DPI]\nU.S. Environmental Protection Agency [EPA]\nNational Institutes of Environmental Health Sciences [NIEHS]\nNational Toxicology Program [NTP]\nU.S. Food and Drug Administration [FDA]\nDRD2 is the D2 subtype of the dopamine receptor, which is coupled to Gi subtype of G protein-coupled receptor. This G protein-coupled receptor inhibits adenylyl cyclase activity. The DRD2-HEK293 cell line stably expressing D2 dopamine receptor can be used for screening agonists and antagonists of interactions between D2 and its ligands. The Hek293-DRD2 cAMP assay is based on HTRF technology. It measures changes of cAMP accumulation in response to Gi coupled GPCR activation or inhibition.\nTox21 Assay Protocol Summary:\nDRD2-Hek293 cells were dispensed at 600 cells/3uL/well in 1536-well white plates using a Multidrop Dispenser. After the assay plates were incubated at a 37 C/5% CO2 incubator for 24 h, 1 uL of Ro20-1724 at final concentration of 0.1 mM was transferred to the assay plate by a Flying Reagent Dispenser. Following Ro20-1724 addition, 23 nL of compound dissolved in DMSO, positive controls or DMSO only was added to the assay plates via Wako pintool station. The assay plates were incubated at room temperature for 10 min. Next, 1 uL of NKH477 at 200nM was added into the plates. After the assay plates were incubated at room temperature for an additional 30 min, 2.5 ul/well of cAMP-d2 and 2.5 ul/well of anti-cAMP-cryptate were added respectively into the assay plates using a Flying Reagent Dispenser. The plates were incubated at room temperature for 1 h. The fluorescence intensity in the plates was measured at 340 nm excitation and 665 & 620 nm emission by an Envision plate reader.", "values": [{"smiles": "CCCCSCCCC", "activation": "4.69%"}, {"smiles": "CC(C)CC(C)(N)C#N", "note": "(stereo not given)", "activation": "-0.182%"}, {"smiles": "CC(C)CCCC(C)CCCC(C)CCCCC(C)CCCC(C)CCCC(C)C", "note": "(stereo not given)", "activation": "4.66% [at 42.5 µM]"}, {"smiles": "C=CC(O)CCCCC", "note": "(stereo not given)", "activation": "5.41%"}, {"smiles": "C(/C=C/C=C/Nc1ccccc1)=Nc1ccccc1", "activation": "-0.894%"}, {"smiles": "O=C1CCCCCCCCCCCCCCCO1", "activation": "4.44%"}, {"smiles": "CC(C=O)Cc1ccc(C(C)(C)C)cc1", "note": "(stereo not given)", "Potency": "inactive"}, {"smiles": "COC(=O)CCC(=O)O", "activation": "4.61%"}, {"smiles": "COC(=O)c1ccc(C)cc1C1=NC(C)(C(C)C)C(=O)N1", "note": "(stereo not given)", "activation": "-9.97%"}, {"smiles": "COc1ccc(CCN2CCC(Nc3nc4ccccc4n3Cc3ccc(F)cc3)CC2)cc1", "Potency": "inactive"}, {"smiles": "COc1ccc(Br)c(C)c1", "activation": "0.684%"}, {"smiles": "COc1ccc2c(c1)CCCC2=O", "activation": "-5.98% [at 42.5 µM]"}, {"smiles": "CC(=O)N[C@@H](Cc1ccc(O)cc1)C(=O)O", "activation": "-9.81% [at 42.5 µM]"}, {"smiles": "CCc1cnc(C(=O)O)c(C(=O)O)c1", "activation": "-1.91%"}, {"smiles": "O=c1oc2c(O)c(O)cc3c(=O)oc4c(O)c(O)cc1c4c23", "activation": "15.6% [at 19 µM]"}, {"smiles": "Nc1cc(-c2ccncc2)c[nH]c1=O", "Potency": "inactive"}, {"smiles": "CC12CCC(C(=O)C1=O)C2(C)C", "note": "(stereo not given)", "activation": "3.19%"}, {"smiles": "N[C@@H](CCC(=O)Nc1ccc([N+](=O)[O-])cc1)C(=O)O", "activation": "1.82%"}, {"smiles": "COC(=O)c1ccccc1C", "activation": "0.632%"}, {"smiles": "COC(=O)C1=C(C)NC(C)=C(C(=O)OCCN(C)Cc2ccccc2)C1c1cccc([N+](=O)[O-])c1", "note": "(stereo not given)", "Potency": "inactive"}, {"smiles": "O=S(=O)(O)C(F)(F)F", "activation": "-0.145%"}, {"smiles": "O=C(O)c1ccc(O)cc1O", "activation": "2.59%"}, {"smiles": "O=C(CCNNC(=O)c1ccncc1)NCc1ccccc1", "activation": "-5.42% [at 42.5 µM]"}, {"smiles": "CC12CCC(C1)C(C)(C)C2O", "note": "(stereo not given)", "activation": "-0.675%"}, {"smiles": "O=c1cc(CO)occ1O", "activation": "4.06% [at 42.5 µM]"}, {"smiles": "CC(=O)c1ccc(O)c(C(N)=O)c1", "activation": "-0.66% [at 42.5 µM]"}, {"smiles": "CC1(C)CO[C@@H](CC(=O)O)CN1", "activation": "-1.74% [at 42.5 µM]"}, {"smiles": "C=CCOCC(CO)(COCC=C)COCC=C", "activation": "-12.1% [at 42.5 µM]"}, {"smiles": "O=C(C(=O)c1ccccc1)c1ccccc1", "activation": "-0.0176%"}, {"smiles": "CCN(C=O)CC", "activation": "0.0247%"}, {"smiles": "CCCCCCCCSCCO", "activation": "3.45%"}, {"smiles": "NCc1cccc(CN)c1", "Potency": "inactive"}, {"smiles": "CC(C)CC(=O)O", "activation": "1.5%"}, {"smiles": "CC(C)COC(=O)c1ccccc1O", "activation": "0.337%"}, {"smiles": "O=C1CCC(=O)O1", "activation": "-2.13%"}, {"smiles": "O=C(Nc1ccc([N+](=O)[O-])cc1Cl)c1cc(Cl)ccc1O", "Potency": "inactive"}, {"smiles": "OCCC(F)(F)C(F)(F)C(F)(F)C(F)(F)C(F)(F)C(F)(F)F", "activation": "5.74%"}, {"smiles": "C1=COCCC1", "activation": "3.05%"}, {"smiles": "CC/C=C\\CC1=C(C)CCC1=O", "activation": "-10%"}, {"smiles": "O=C1NC(c2ccccc2)(c2ccccc2)C(=O)N1COP(=O)(O)O", "activation": "0.0716% [at 42.5 µM]"}]}]}
